Measurements taken from PubChem BioAssay (NCI).
Compounds without any hit were thinned out: in the full panel of roughly 79,000, 15% have a hit. A number with no mark means an inactive call. The source made the active and inactive calls. No stated cut-off is given here; in the data, active means growth inhibition above about 70%; inactive means the rest. Residues, ends and D or L forms follow the SMILES beside them. *: point of attachment. Fmoc = O=C(OCC1c2ccccc2-c2ccccc21)*; Boc = CC(C)(C)OC(=O)*

Assay: NCI Yeast Anticancer Drug Screen. Data for the cln2 rad14 strain (AID 165);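 further: 0% = growth equal to vehicle treated cultures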
Conditions: S. cerevisiae cln2 rad14 strain, at 5.0 µM (retest, dose inferred, filed as 0.5), active compounds read high
How it was run: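 Relative to vehicle controls, growth inhibition of compound-treated cln2 rad14 yeast was recorded.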

| Compound | growth inhibition |
| --- | --- |
| CC(C)C(=O)CC(Sc1ccc(N)cc1)c1ccccc1 (configuration not stated) | -3% |
| CC(C)OP(=O)(OC(C)C)/C(Cl)=N/Nc1ccc([N+](=O)[O-])cc1 | 28% |
| O=[N+]([O-])c1cc(Cl)ccc1S(=O)(=O)c1ccc(Cl)cc1[N+](=O)[O-] | 13% |
| CCCCCCNCCCNc1c2cc(OC)ccc2nc2cccc([N+](=O)[O-])c12 | 77% (active) |
| N#CCC(=O)N/N=C(\c1ccccc1)C(c1ccccc1)C1(O)C(=O)Nc2c(Cl)ccc(Cl)c21 (configuration not stated) | 9% |
| CN(C)CCNCCCNc1c2ccccc2nc2cccc([N+](=O)[O-])c12 | 80% (active) |
| CCC[CH2][Ge]([CH2]CCC)([CH2]CCC)[O]C(=O)C(O)c1ccccc1 (configuration not stated) | 12% |
| COc1ccc(-c2cc(-c3cc(C)cc(Cl)c3O)nc3[nH]c(=S)[nH]c(=S)c23)cc1 | 44% |
| O=[N+]([O-])c1ccc(/C=C\c2ccc3c(c2)OCO3)c([N+](=O)[O-])c1 | 2% |
| O=C1c2ccccc2N2OC3(N4CCCC4)CCCCC3C12c1ccccc1 (configuration not stated) | 16% |
| CC(C)OC(=O)NNc1cc(Cl)ccc1Cl | 4% |
| Cc1oc2ccccc2c(=O)c1Cn1nnc2ccccc21 | 9% |
| CC1(C)OC(=O)C(=Cc2ccc([N+](=O)[O-])s2)C(=O)O1 | 47% |
| CCN(CC)CCCNc1ccc([N+](=O)[O-])c2nc3ccc(OC)cc3c(NCCCN(CC)CC)c12 | 43% |
| COc1cccc(/C=C2\S/C(=N/Nc3nc(-c4ccc([N+](=O)[O-])cc4)cs3)NC2=O)c1O | 33% |
| OC(Cc1cccc2ccccc12)CN1CCC(c2ccccc2)CC1 (configuration not stated) | 58% |
| C1=CCN([B-](c2ccccc2)[C+]2CCCCC2)C=C1 | -1% |
| O=[N+]([O-])c1cc[n+]([O-])c(Cl)c1 | 10% |

| Compound | growth inhibition |
| --- | --- |
| CCCNC(=O)OCc1c(COC(=O)NCCC)c(-c2ccc(Cl)c(Cl)c2)n2c1CCC2 | 20% |
| CC1(C)CC(=O)C(C(=O)Nc2cccs2)=C(O)C1 | 23% |
| O=C(NO)c1coc2ccccc2c1=O | -4% |
| COc1ccc(C(C)c2cc3c(cc2OCC(C)=O)OCO3)cc1 (configuration not stated) | -6% |
| CCS(=O)(=O)Nc1ccc(Nc2c3ccccc3nc3ccccc23)c(OC)c1 | 43% |
| O=S(=O)(c1ccccc1)N1CN2CN(C1)CN(S(=O)(=O)c1ccccc1)C2 | 44% |
| CC1=NN(C(=O)c2ccccc2O)C(=O)/C1=C/c1ccco1 | 28% |
| O=C1C=C(Br)C(=O)c2ccccc21 | 5% |
| C[N+](C)([O-])CCCNc1c2ccccc2nc2cccc([N+](=O)[O-])c12 | 85% (active) |
| Cc1cccc2c(NCCCN(C)C)c3c([N+](=O)[O-])ccc(C)c3nc12 | 49% |
| OC1(c2ccccc2)C2CC=CC2C1(c1ccccc1)c1ccccc1 (configuration not stated) | 15% |
| C[n+]1c(-c2ccc(/C=N/NC(=O)c3ccc(C(=O)N/N=C/c4ccc(-c5cn6ccccc6[n+]5C)cc4)cc3)cc2)cn2ccccc21 | 16% |
| CCN(CC)CCC(=O)Nc1ccc2sc3ccccc3c(=O)c2n1 | 21% |
| O=[N+]([O-])c1ccc2nc(=S)[nH]n2c1 | -59% |
| O=C(c1ccccc1)[C@H]1Nc2ccc(Cl)cc2[C@H]2OCCC[C@@H]12 | 33% |
| COc1cc([N+](=O)[O-])c2ncccc2c1Br | 22% |
| O=S(=O)(c1cccc(C(F)(F)F)c1)N1c2ccccc2-n2cccc2C1c1cccnc1 (configuration not stated) | 22% |
| CC(C)(C)OC(=O)NCCCCC(NC(=O)C(Cc1c[nH]c2ccccc12)NC(=O)OCC1c2ccccc2-c2ccccc21)C(=O)O (configuration not stated) (Fmoc-Trp-Lys(Boc)-OH; configuration not given here) | 37% |

Same assay, conditions: S. cerevisiae cln2 rad14 strain, at 50.0 µM (retest, dose inferred, filed as 5.0), active compounds read high

| Compound | growth inhibition |
| --- | --- |
| CC(C)C(=O)CC(Sc1ccc(N)cc1)c1ccccc1 (configuration not stated) | 57% |
| CC(C)OP(=O)(OC(C)C)/C(Cl)=N/Nc1ccc([N+](=O)[O-])cc1 | 80% (active) |
| O=[N+]([O-])c1cc(Cl)ccc1S(=O)(=O)c1ccc(Cl)cc1[N+](=O)[O-] | 91% (active) |
| CCCCCCNCCCNc1c2cc(OC)ccc2nc2cccc([N+](=O)[O-])c12 | 99% (active) |
| N#CCC(=O)N/N=C(\c1ccccc1)C(c1ccccc1)C1(O)C(=O)Nc2c(Cl)ccc(Cl)c21 (configuration not stated) | 10% |
| CN(C)CCNCCCNc1c2ccccc2nc2cccc([N+](=O)[O-])c12 | 97% (active) |
| CCC[CH2][Ge]([CH2]CCC)([CH2]CCC)[O]C(=O)C(O)c1ccccc1 (configuration not stated) | 12% |
| COc1ccc(-c2cc(-c3cc(C)cc(Cl)c3O)nc3[nH]c(=S)[nH]c(=S)c23)cc1 | 76% (active) |
| O=[N+]([O-])c1ccc(/C=C\c2ccc3c(c2)OCO3)c([N+](=O)[O-])c1 | 76% (active) |
| O=C1c2ccccc2N2OC3(N4CCCC4)CCCCC3C12c1ccccc1 (configuration not stated) | 33% |
| CC(C)OC(=O)NNc1cc(Cl)ccc1Cl | 21% |
| Cc1oc2ccccc2c(=O)c1Cn1nnc2ccccc21 | 50% |
| CC1(C)OC(=O)C(=Cc2ccc([N+](=O)[O-])s2)C(=O)O1 | 81% (active) |
| CCN(CC)CCCNc1ccc([N+](=O)[O-])c2nc3ccc(OC)cc3c(NCCCN(CC)CC)c12 | 57% |
| COc1cccc(/C=C2\S/C(=N/Nc3nc(-c4ccc([N+](=O)[O-])cc4)cs3)NC2=O)c1O | 85% (active) |
| OC(Cc1cccc2ccccc12)CN1CCC(c2ccccc2)CC1 (configuration not stated) | 76% (active) |
| C1=CCN([B-](c2ccccc2)[C+]2CCCCC2)C=C1 | 18% |
| O=[N+]([O-])c1cc[n+]([O-])c(Cl)c1 | 98% (active) |

| Compound | growth inhibition |
| --- | --- |
| CCCNC(=O)OCc1c(COC(=O)NCCC)c(-c2ccc(Cl)c(Cl)c2)n2c1CCC2 | 73% (active) |
| CC1(C)CC(=O)C(C(=O)Nc2cccs2)=C(O)C1 | 37% |
| O=C(NO)c1coc2ccccc2c1=O | 16% |
| COc1ccc(C(C)c2cc3c(cc2OCC(C)=O)OCO3)cc1 (configuration not stated) | 9% |
| CCS(=O)(=O)Nc1ccc(Nc2c3ccccc3nc3ccccc23)c(OC)c1 | 84% (active) |
| O=S(=O)(c1ccccc1)N1CN2CN(C1)CN(S(=O)(=O)c1ccccc1)C2 | 52% |
| CC1=NN(C(=O)c2ccccc2O)C(=O)/C1=C/c1ccco1 | 90% (active) |
| O=C1C=C(Br)C(=O)c2ccccc21 | 99% (active) |
| C[N+](C)([O-])CCCNc1c2ccccc2nc2cccc([N+](=O)[O-])c12 | 96% (active) |
| Cc1cccc2c(NCCCN(C)C)c3c([N+](=O)[O-])ccc(C)c3nc12 | 95% (active) |
| OC1(c2ccccc2)C2CC=CC2C1(c1ccccc1)c1ccccc1 (configuration not stated) | 19% |
| C[n+]1c(-c2ccc(/C=N/NC(=O)c3ccc(C(=O)N/N=C/c4ccc(-c5cn6ccccc6[n+]5C)cc4)cc3)cc2)cn2ccccc21 | 78% (active) |
| CCN(CC)CCC(=O)Nc1ccc2sc3ccccc3c(=O)c2n1 | 11% |
| O=[N+]([O-])c1ccc2nc(=S)[nH]n2c1 | 2% |
| O=C(c1ccccc1)[C@H]1Nc2ccc(Cl)cc2[C@H]2OCCC[C@@H]12 | 44% |
| COc1cc([N+](=O)[O-])c2ncccc2c1Br | 57% |
| O=S(=O)(c1cccc(C(F)(F)F)c1)N1c2ccccc2-n2cccc2C1c1cccnc1 (configuration not stated) | 96% (active) |
| CC(C)(C)OC(=O)NCCCCC(NC(=O)C(Cc1c[nH]c2ccccc12)NC(=O)OCC1c2ccccc2-c2ccccc21)C(=O)O (configuration not stated) (Fmoc-Trp-Lys(Boc)-OH; configuration not given here) | 21% |
